High-throughput results (PubChem)
Only some compounds are listed: those with a hit (about 7.4% of all), similar ones and a draw of the others.
FLuc counter: counter-screen for miR-21 project: firefly luciferase inhibitors or activators | P08659 | purified FLuc, Km substrates, luminescence inhibition | Potency, µM (highest dose often 57.5 µM), for the others: at the highest dose activity change, negative = inhibition, usual class: inhibitors | 360,000 compounds, 6.9% hits | AID 588342;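 also: plate controls were vehicle for no effect and reference inhibitor for full effect; nearly all actives have a fitted effect of over 55% in size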
Target sequence (P08659 whole entry, looked up): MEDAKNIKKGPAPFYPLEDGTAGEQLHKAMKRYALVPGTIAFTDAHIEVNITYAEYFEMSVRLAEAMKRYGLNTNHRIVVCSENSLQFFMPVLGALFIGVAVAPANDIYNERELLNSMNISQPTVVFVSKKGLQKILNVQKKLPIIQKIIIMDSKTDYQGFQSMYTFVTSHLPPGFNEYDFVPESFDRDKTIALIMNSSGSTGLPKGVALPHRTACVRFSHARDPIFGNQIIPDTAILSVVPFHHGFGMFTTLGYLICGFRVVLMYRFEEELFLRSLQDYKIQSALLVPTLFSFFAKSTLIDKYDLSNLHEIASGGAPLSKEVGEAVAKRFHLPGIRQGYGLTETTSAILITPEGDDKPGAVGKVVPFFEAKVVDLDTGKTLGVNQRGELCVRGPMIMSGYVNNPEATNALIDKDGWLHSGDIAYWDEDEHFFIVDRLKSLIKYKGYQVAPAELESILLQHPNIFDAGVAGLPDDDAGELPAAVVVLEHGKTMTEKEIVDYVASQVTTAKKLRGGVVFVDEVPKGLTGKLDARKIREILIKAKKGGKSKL
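Purified P. pyralis luciferase, 10 nM final, with Km-level 10 uM D-luciferin and 10 uM ATP in 50 mM Tris acetate pH 7.5, 10 mM Mg acetate, 0.01% Tween-20, 0.05% BSA; 6-point qHTS titration about 60 µM downward; luminescence read.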
NPC1 prom act: activators of NPC1 promoter | AID 485313 | Huh7 NPC1 promoter luciferase reporter, 24 h | 320,000 compounds, 2.4% hits | Potency, µM (top dose mostly 9.22 µM), for the others: at the top dose activation, usual class: activators; also: % of control where 0% means no effect; nearly all actives have a fitted effect of over 60% in size
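Luminescence read-out of NPC1 promoter-driven luciferase in stably transfected Huh7 cells; compounds delivered in DMSO and left 24 h at 37C, 5% CO2, qHTS titration format.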
ELG1 genotoxic: inducers of genotoxicity in HEK293T ELG1-luciferase cells. Potency, µM (top dose mostly 46 µM), inactives show top-dose activity change, positive = activation, actives largely listed as activators. 330,000 compounds, 1.3% hits. HEK293T ELG1-luciferase reporter, luminescence, 16 h; also: % of control where 0% means no effect; nearly all actives have a fitted effect of over 60% in size
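Cells (2,000/well) expressing the ELG1-luciferase fusion are dosed by pin tool and kept 16 hr at 37 °C, 5% CO2. Signal comes from ONE-Glo luciferase reagent after 30 min at room temperature.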
SMN2 splice enh: enhancers of SMN2 splice variant expression. HEK293 SMN2-luciferase splicing reporter, luminescence, 30-36 h. Potency, µM (highest dose often 46.1 µM), inactives show at the highest dose activity change, positive = activation, hits mostly activators. AID 1458. 210,000 compounds, 2.8% hits; also: % of control where 0% means no effect; nearly all actives have a fitted effect of over 55% in size
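HEK293 cells carry an SMN2 […]–luciferase reporter in which exon 7 inclusion puts luciferase in frame. Cells were plated 10-12 h before compound addition, then incubated 30-36 h at 37C. ONE-Glo luminescence was read; sodium butyrate at 4.5 mM final served as control.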
Rab9 prom act: activators of Rab9 promoter; AID 485297; 320,000 compounds, 2.8% hits; Potency, µM (titrated, usually from 9.22 µM), inactives show top-dose activation, negative = inhibition, actives largely listed as activators; Huh7 Rab9 promoter-luciferase reporter, luminescence, 24 h; also: % of control where 0% means no effect; nearly all actives have a fitted effect of over 60% in size
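Stable Rab9-luc Huh7, 1500 cells/well, 2 h settle; cmpd in DMSO, 24 h, 37 °C/5% CO2; luciferase reagent 10 min RT; luminescence.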
An asterisk follows results filed as active; u = inconclusive; x = no result shown; ! = a repeat was not active; [ ] = another dose, or the depositor's remark. Calls follow the shape of the dose curve; as a rule, active = well fitted curve in the direction sought with a large enough effect; inconclusive = small, poorly fitted or top-dose-only effect, or another doubt; inactive = no such curve, though single readings can be large; an effect the other way counts as inactive or inconclusive. Potency is read from the fitted curve at half-maximal effect.

SMILES	FLuc counter	NPC1 prom act	ELG1 genotoxic	SMN2 splice enh	Rab9 prom act
N#C/C(=C\c1ccc(N2CCCC2)c([N+](=O)[O-])c1)c1nc2ccccc2[nH]1	5.36µM*	u	12.1%	-10.8%	u
COC(=O)c1cccc(NC(=S)NCc2ccc(Cl)cc2)c1	4.5%	0.9%	-3.0%	17.4%	-1.6%
Cc1ccc(NC(=O)c2ccc(Cl)c(NC(=O)c3cccs3)c2)cc1	10.7µM*	22.0%	3.3%	x	8.6%
COc1cc(OC)cc(C(=O)N[C@H](C(=O)OCC(=O)Nc2ccc3c(c2)OCO3)C(C)C)c1	x	x	-3.3%	x	x
CN(C)S(=O)(=O)c1cccc(NC(=S)N/N=C/c2ccc(O)c(O)c2O)c1	13.5µM*	-4.3%	-17.4%	x	-4.3%
CC(C)C(OC(=O)c1ccccc1)c1nccc2ccccc12 (stereo not drawn)	16.9µM*	u	u	x	u
O=C(/C=C/Nc1cccc(C(F)(F)F)c1)c1ccco1	10.7µM*	21.2%	u	u	u
COc1ccc(CNC(=O)C(=O)NCC2OCCCN2S(=O)(=O)c2cccs2)cc1 (stereo not drawn)	5.1%	0.7%	-4.5%	x	19.7%
COc1ccc(NC(=O)C2CCN(S(=O)(=O)c3cccc4nonc34)CC2)cc1	-0.1%	-9.8%	7.9%	x	7.2%
Cc1ccccc1-c1nc2sc(-c3ccccc3)cc2c(=O)o1	4.78µM*	-33.9%	5.6%	-4.9%	9.5%
CCCCOc1ccc(/C=C2/Sc3ccccc3C2=O)cc1	3.38µM*	3.3%	7.7%	15.8µM*	28.4%
O=C(Cc1sc(-c2ccccc2)nc1-c1ccccc1)Nc1ccccc1	-19.1%	-0.1%	5.7%	11.7%	-3.9%
O=C(Nc1ccc(N2CCCCC2)c(Cl)c1)c1ccc(N2CCOCC2)c([N+](=O)[O-])c1	u	-3.0%	-9.2%	-31.4%	-3.7%
C/C(=N\NC(=O)c1ccccc1NC(=O)c1ccc(Cl)cc1)c1ccncc1	0.0269µM*	u	-23.2%	-59.7%	u
CCCCN(C(=O)CNC(=O)c1cccs1)C(C(=O)NC1CCCC1)c1ccncc1 (stereo not drawn)	7.57µM*	0.4%	5.1%	x	-3.5%
O=C(N/N=C/c1ccncc1)c1ccc2c(c1)OCO2	26.9µM*	7.9%	-6.1%	u	15.2%
c1ccc(-c2ncc(CSc3nncn3-c3ccccc3)s2)cc1	-0.3%	0.5%	-0.1%	-55.1%	1.0%
Oc1ccc(-c2nccc(-c3ccc(F)cc3)n2)cc1	13.5µM*	u	u	x	u
O=c1cc(-c2ccccc2)oc2ccc(O)cc12	9.53µM*	2.82µM*	20.6µM*	x	3.98µM*
COc1ccnc(Oc2ccccc2)c1C(=O)N/C=N/OCc1ccccc1F	-0.2%	-0.9%	-12.6%	x	-1.1%
COc1cccc(Nc2nnc(SCC3CCCCO3)s2)c1 (stereo not drawn)	12µM*	29.1%	14.0%	-27.9%	10.2%
O=C(COC(=O)c1cccnc1Cl)c1ccccc1	2.69µM*	12.9%	u	15.2%	2.5%
CCN(CC)S(=O)(=O)c1cc(C(=O)OCC(=O)Nc2ccc(-c3nc4ccc(C)cc4s3)cc2)ccc1F	5.36µM*	0.398µM*	10.3µM*	1.58µM*	0.316µM*
C=CCOC(=O)N[C@@H](Cc1ccccc1)/C(C(=O)OC)=C(\C)NCc1ccccc1	x	x	x	10.2%	x
O=C(NCCCN1CCCC1=O)C1CCC(CNS(=O)(=O)c2ccc(Cl)cc2)CC1 (stereo not drawn)	0.3%	0.0%	1.0%	x	-10.9%
SMILES	FLuc counter	NPC1 prom act	ELG1 genotoxic	SMN2 splice enh	Rab9 prom act
CCc1cccc(NC(=O)CCc2c(C)nn(-c3ccc(N4CCCCC4)nn3)c2C)c1	10.7µM*	24.1%	13.6%	x	u
CCOC(=O)Cc1csc(N/N=C\c2cccc(Br)c2)n1	u	11.2%	-1.2%	-1.0%	7.3%
CC(C)c1ccc(NC(=O)c2n[nH]c(=O)c3ccccc23)cc1	-0.9%	u	u	5.62µM*	1.58µM*
O=C(O)c1ccc(/C=N/Nc2cccc(C(F)(F)F)c2)cc1	21.3µM*	2.82µM*	u	10µM*	2.51µM*
Cc1ccc(-c2nc3ccccc3[nH]2)cc1NC(=O)/C=C/c1ccco1	8.49µM*	23.5%	-3.4%	7.4%	u
CC1CC(=O)Nc2ccccc2N1S(=O)(=O)c1cccc(Cl)c1 (stereo not drawn)	1.3%	-0.5%	-1.1%	-4.9%	0.8%
CC(C)(O)C(=O)N/N=C\c1ccc(OC/C=C/c2ccccc2)cc1	0.2%	0.2%	4.0%	x	6.2%
Cc1cccc(-c2nc3cc([N+](=O)[O-])ccc3o2)c1	1.69µM*	3.55µM*	16.4µM*	15.8µM*	1.58µM*
Cc1ccc(OCc2cc(C(=O)N3CC4C[C@@H]5CC3C[C@H](C4)C5)no2)cc1C	8.49µM*	3.55µM*	u	x	1.41µM*
Cc1ccc(NC(=O)OCc2cc(-c3ccccc3)on2)cc1	u	14.2%	14.9%	20.2%	18.7%
CC(=O)NS(=O)(=O)c1ccc(N=NN2CCCCC2)cc1	1.6%	-1.8%	1.8%	2.3%	1.5%
CCn1ccc2cc(S(=O)(=O)N3CCCN(C(=O)Nc4ccccc4F)CC3)ccc21	-10.7%	x	x	x	x
COc1ccc(C(=O)N/N=C\c2ccoc2)cc1	19µM*	u	u	x	25.8%
COC(=O)c1cc2c(C)nn(-c3ccccc3)c2s1	-18.2%	28.8%	12.8%	15.4%	6.0%
CCOc1cccc(C(=O)Nc2nccs2)c1	15.1µM*	u	u	u	u
CCOC(=O)N/N=C\c1cccc(OC)c1OC/C=C/c1ccccc1	9.53µM*	3.5%	-3.9%	x	8.5%
O=C(CSc1nc2ccccc2o1)Nc1nc2ccccc2s1	u	11.3%	17.7%	-15.1%	-0.9%
O=C(O)c1ccc(N=NN2CCCCC2)cc1	10.7µM*	u	u	26.0%	1.26µM*
Cc1nc(N/N=C/c2ccccn2)sc1C	0.151µM*	-30.3%	0.13µM*	x	-41.0%
O=C(O)c1ccc(N/N=C/c2cn(Cc3ccc(F)cc3)c3ccccc23)cc1	8.49µM*	2µM*	11.6µM*	x	2.82µM*
Cc1ccc(C)c(NC(=O)c2nnn(Cc3ccccc3C)c2N)c1	-11.0%	-3.1%	-0.8%	-10.1%	-3.3%
N/C(=N\OC(=O)C1CCCCC1)c1cccc(Br)c1	u	16.2%	2.6%	x	15.2%
N#CCCS(=O)(=O)c1ccccc1	x	x	x	17.1%	x
O=C(Nc1ccc(Oc2cccc(C(F)(F)F)c2)nc1)c1ccccc1	0.4%	-8.3%	-10.0%	x	-22.6%
Cc1ccc2c(c1)sc1nc(=O)n(-c3cccc(Cl)c3)c(=O)n12	5.8%	1.58µM*	u	11.2µM*!	1.58µM*
SMILES	FLuc counter	NPC1 prom act	ELG1 genotoxic	SMN2 splice enh	Rab9 prom act
Cc1cccc(NC(=S)NC2CC3CCCC(C2)N3Cc2cccs2)c1 (stereo not drawn)	2.3%	-0.1%	-3.6%	-8.0%	0.3%
COCCNc1nc(-c2cccc(OC)c2)nc2ccccc12	x	x	x	-9.9%	x
N[C@@H]1C(O)OC(CO)C(O)C1O (stereo partly drawn)	x	x	x	-2.7%	x
COc1ccc(C(=O)Nc2cnc(NC(=O)c3cccs3)cc2C)cc1	16.9µM*	u	u	x	u
O=C(c1ccc(Cl)cc1)[C@@H]1[C@@H]2C(=O)N(c3cccc4ccccc34)C(=O)[C@@H]2C2c3ccccc3C=NN21 (stereo partly drawn)	-2.9%	0.1%	-1.8%	-16.1%	0.2%
CCC(CC)NC(=O)c1n[nH]c(=O)c2ccccc12	6.8%	0.1%	17.7%	-6.8%	-0.3%
